Assay results from PubChem BioAssay (NCI).
Compounds without any hit were thinned out: in the full panel of roughly 79,000, 15% have a hit. No stated cut-off is given here; in the data, active means growth inhibition above about 70%; inactive means the rest.

Legend:
[1] = NCI Yeast Anticancer Drug Screen. Data for the rad50 strain (AID 155);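 further: 0% = growth of vehicle-only cultures of the same strain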; settings: S. cerevisiae rad50 strain growth inhibition; at 50.0 µM; hits give high values
Method in brief: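 Readout: growth inhibition relative to vehicle-treated cultures. Compound exposure was carried out in a genetically defined yeast strain deficient in DNA damage repair.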

[2] = NCI Yeast Anticancer Drug Screen. Data for the mec2-1 strain (AID 157); settings: S. cerevisiae mec2-1 strain, at 50.0 µM, hits give high values
Method in brief: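 Growth inhibition is read against vehicle-treated controls after compound exposure of the mec2-1 yeast strain, which is defective in DNA damage repair or cell cycle control.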

[3] = NCI Yeast Anticancer Drug Screen. Data for the sgs1 mgt1 strain (AID 161);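 further: 0% = growth of cultures given vehicle only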; settings: S. cerevisiae sgs1 mgt1 strain, at 50.0 µM, hits give high values
Method in brief: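 Compounds are added to genetically altered yeast, and growth is compared with cultures given vehicle alone to give percent inhibition.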

[4] = NCI Yeast Anticancer Drug Screen. Data for the cln2 rad14 strain (AID 165);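 further: 0% = growth equal to vehicle treated cultures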; settings: S. cerevisiae cln2 rad14 strain, at 50.0 µM, hits give high values
Method in brief: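 Growth inhibition, relative to vehicle-treated controls, is the read-out. The test organism is a yeast strain with defined genetic alterations, cln2 rad14.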

[5] = NCI Yeast Anticancer Drug Screen. Data for the bub3 strain (AID 167); settings: S. cerevisiae bub3 mutant strain, at 50.0 µM, hits give high values
Method in brief: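 Readout: yeast growth inhibition, expressed relative to vehicle-only wells. The test organism is a mutant strain from a panel with lesions in DNA repair or checkpoint genes.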

[6] = NCI Yeast Anticancer Drug Screen. Data for the mlh1 rad18 strain (AID 175); settings: S. cerevisiae mlh1 rad18 strain growth inhibition; at 50.0 µM; hits give high values
Method in brief: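 Cells of a genetically altered yeast strain, deficient in DNA damage repair, were treated with compound. Their growth was then compared with that of vehicle-treated cultures to give inhibition.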

Measured: growth inhibition

O=C(Nc1ccccc1F)C(Cl)(Cl)Cl
inactive: [1] 6.55% | [2] -5.2% | [3] 9.3% | [4] -5% | [5] 16.7% | [6] 26.2%

CC1OC(OC2C(O)CC(OC3C(O)CC(OC4CCC5(C)C(CCC6C5CCC5(C)C(C7=CC(=O)OC7)C(O)CC65O)C4)OC3C)OC2C)CC(O)C1O (stereo not drawn)
inactive: [1] -12.8% | [2] 10.6% | [3] -19.1% | [4] -13.1% | [5] -5.45% | [6] 27.6%

C[C@]12CC[C@@H](O)C[C@H]1[C@@H](O)C[C@@H]1[C@@H]2CC[C@]2(C)C(=O)CC[C@@H]12
inactive: [1] -17.4% | [2] -4.35% | [3] 3.05% | [4] -17.1% | [5] 25.7% | [6] -11.1%

COc1ccc(/C=C/C=C2C(=O)NC(=S)NC2=O)cc1
inactive: [1] 25.6% | [2] 4.55% | [3] 29.1% | [4] 11.2% | [5] 0.75% | [6] 25.2%

CC(=O)OC(c1ccccc1Cl)C(Cl)(Cl)Cl (stereo not drawn)
inactive: [1] -16.9% | [2] -9.35% | [3] -4.65% | [4] -39.9% | [5] -14.2% | [6] -5.55%

CS(=O)(=O)NC(=NCCOS(C)(=O)=O)N[N+](=O)[O-]
inactive: [1] 9% | [2] -8.5% | [3] 19.4% | [4] -6.85% | [5] 1.9% | [6] 11.8%

CP(=S)(c1ccccc1)P(C)(=S)c1ccccc1 (stereo not drawn)
inactive: [1] -15.4% | [2] -19.4% | [3] -17.9% | [4] 5.05% | [5] -21.2% | [6] -31%

C[N+]1(C)C2CCC1CC(O)C2 (stereo not drawn)
inactive: [1] 5.45% | [2] -9.85% | [3] 3.55% | [4] 23.1% | [5] -6.35% | [6] 3.6%

O=c1n(CC2CS2)c2ccccc2n1CC1CS1 (stereo not drawn)
inactive: [1] 42% | [2] -0.6% | [3] 4.9% | [4] -30.4% | [5] -11.1% | [6] -5.3%

COc1cc(N(CCCl)CCCl)c(OC)cc1C=Nc1cccc(Cl)c1
inactive: [1] 31.4% | [2] 10.3% | [3] 44.4% | [4] 10.6% | [5] 24.6% | [6] 34.2%

COC(=O)C1C(C)N1P(=O)(OC)OC (stereo not drawn)
inactive: [1] 7.3% | [2] 3.65% | [3] -7.55% | [4] -44% | [5] -4.3% | [6] 6.6%

CN(C)C(=O)Oc1ccc([N+](=O)[O-])cc1OC(=O)N(C)C
inactive: [1] 2.4% | [2] -5.25% | [3] 0.8% | [4] -8.65% | [5] 9.95% | [6] -4.05%

Cc1cc(C)c(C#N)c(SSC(Cl)(Cl)Cl)n1
inactive: [1] 5.75% | [2] 18.9% | [3] 59.2% | [4] 15.1% | [5] 61.9% | [6] 40.9%

O=C(O)C(=O)O.[Co].[NH-]CC[NH-].[NH-]CC[NH-]
inactive: [1] 4.9% | [2] 13.4% | [3] 6.65% | [4] -12.8% | [5] 22.4% | [6] 12.8%

CC(O)c1ccc(Br)cc1 (stereo not drawn)
inactive: [1] -7.95% | [2] 13.3% | [3] 3.55% | [4] -72.4% | [5] -1.45% | [6] 16%

CC(=O)C(C(C)=O)C(C)=O.[Cr]
inactive: [1] 4.85% | [2] -15.1% | [3] -3.6% | [4] 11.1% | [5] -16.1% | [6] 6.45%

O=C(O)C(F)(F)F.O=C(O)C(F)(F)F.[C-]#[O+].[Ru].c1ccc([PH+](c2ccccc2)c2ccccc2)cc1.c1ccc([PH+](c2ccccc2)c2ccccc2)cc1
inactive: [1] 1.5% | [2] 22.2% | [3] 21.9% | [4] -7.45% | [5] -14.9% | [6] 14.3%

[C-]#[O+].[C-]#[O+].[C-]#[O+].[Cr].c1ccc(P(CC[PH+](CC[PH+](CC[PH+](c2ccccc2)c2ccccc2)c2ccccc2)c2ccccc2)c2ccccc2)cc1 (stereo not drawn)
inactive: [1] 36.3% | [2] 13.6% | [3] 41.5% | [4] 18.6% | [5] 33.8% | [6] 37.8%
